Test [1] is described as follows: qHTS assay to identify small molecule agonists of the TGF-beta/Smad signaling pathway - cell viability counter screen (AID 1346829). Further: top concentration of the series differs between compounds; nearly all actives have a fitted effect of over 45% in size. The method, boiled down:
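Tox21 qHTS format: SBE-bla HEK 293T cells treated with DMSO-dissolved compounds for 5 hr; CellTiter-Glo luminescence after 30 min at room temperature.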
(Quantitative high-throughput screening tests each substance at several concentrations.)

A short description of test [2]: qHTS assay to identify small molecule agonists of the TGF-beta/Smad signaling pathway (AID 1346859; active means well fitted activation curve with a large enough effect in the signal ratio in the repeat runs, not every such curve was filed as active; the % refers to the signal ratio; further: series mostly up to about 77 µM). In outline:
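Dual-wavelength fluorescence (460/530 nm emission) quantified beta-lactamase expression under the Smad binding element in HEK 293T cells following 5 hr compound treatment at 37 C.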

The target of test [3] is Thyrotropin-releasing hormone receptor (Homo sapiens) (UniProt P34981). Description: qHTS assay to identify small molecule antagonists of the thyrotropin-releasing hormone receptor (TRHR) signaling pathway (AID 1346877; active means well fitted inhibition curve with a large enough effect in the repeat runs, not every such curve was filed as active; further: series mostly up to about 51 µM). The method, boiled down:
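Cells (TRHR-HEK293) are plated and kept 18 h at 37 °C/5% CO2. A calcium-sensitive dye is added for 2 h, compound follows for 5 min at room temperature, and TRH is then given at 1 nM final.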

Test [4] has the same target. The test is described as follows: qHTS assay to identify small molecule agonists of the thyrotropin-releasing hormone receptor (TRHR) signaling pathway (AID 1346891; calls by dose curve;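 further: HEK293 cells expressing TRHR with calcium dye readout; series mostly up to about 58 µM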). The method, boiled down: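 Kinetic fluorescence (3 min, 1 s intervals) reported intracellular calcium after compound transfer onto TRHR-Hek293 cells pre-loaded with dye for 2 h at 37 °C.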
A short description of test [5]: Caspase-3/7 induction in HepG2 cells by small molecules, qHTS assay (AID 1346978). Further: nearly all actives have a fitted effect of over 15% in size. In outline:
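Wild-type HepG2 cells, 2,000/well, settled 5 hr at 37 C and 5% CO2, then compound-treated for 17 hr; caspase-3/7 activity read by luminescent Caspase-Glo 3/7 after 30 min at room temperature.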

The nature of test [6]: Caspase-3/7 induction in CHO-K1 cells by small molecules, qHTS cell viability counter screen (AID 1346979). Further: nearly all actives have a fitted effect of over 35% in size. In outline: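 Seeding: 1,500 CHO-K1 cells/well. Rest: 5hr, 37C. Treatment: compounds in DMSO, 16hr. Read: CellTiter-Fluor, 1hr, fluorescence.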
Test [7] can be described thus: Caspase-3/7 induction in CHO-K1 cells by small molecules, qHTS assay (AID 1346980). Further: nearly all actives have a fitted effect of over 15% in size. In outline:
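Wild-type CHO-K1 cells exposed to compounds for 17hr at 37 C, 5% CO2. Caspase-3/7 activity then measured by Caspase-Glo 3/7 luminescence after 30min at room temperature.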

Test [8] in a line: Caspase-3/7 induction in HepG2 cells by small molecules, qHTS cell viability counter screen (AID 1346981). Further: series mostly up to about 92 µM; nearly all actives have a fitted effect of over 30% in size. In outline: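 Steps: seed 2,000 HepG2 cells per well; incubate 5 hr at 37 C; pin-add compounds in DMSO; incubate 16 hr; add CellTiter-Fluor; after 1 hr at 37 C and 5% CO2, read fluorescence.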
For test [9], the target named is Nuclear receptor subfamily 1 group I member 2 (Rattus norvegicus) (UniProt Q9R1A7). The test is described as follows: Rat pregnane X receptor (rPXR) activation by small molecules, qHTS assay (AID 1346983). Further: nearly all actives have a fitted effect of over 20% in size. The following applies: rPXR luciferase reporter cells, One-Glo luminescence, 24 h; active compounds read high. The method, boiled down:
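Cell-based rPXR activation assay: rPXR cells, 2,000 per well, rested 5hr at 37 C, then exposed to compounds in DMSO for 24 hr at 37 C. Luciferase activity read by One-Glo luminescence after 30 min at room temperature.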

For test [10], the target named is Nuclear receptor subfamily 1 group I member 2 (Homo sapiens) (UniProt O75469). The test is described as follows: CYP3A4 induction through human pregnane X receptor (PXR) by small molecules, qHTS assay (AID 1346984). Further: nearly all actives have a fitted effect of over 40% in size. In outline: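 Steps: seed DPX-2 cells, 5 hr at 37C; pin-transfer compounds; 24 hr at 37C; add Luciferin-IPA (3uM final), 3 hr at 37C; add One-Glo, 30 min RT; read luminescence.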

For test [11] the target is unchanged. The test is described as follows: Human pregnane X receptor (PXR) activation by small molecules, qHTS assay (AID 1346985). Further: nearly all actives have a fitted effect of over 40% in size. The method, boiled down: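 DPX-2 cells (HepG2 co-transfected with a PXR response element and a CYP3A4-promoter luciferase construct) were seeded at 2,000 per well, rested 5 hr at 37C, then exposed to DMSO-dissolved compounds for 24 hr. Activation was read as luciferase luminescence.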

In test [12] the target is Cytochrome P450 2D6 (Homo sapiens) (UniProt P10635). The test is described as follows: Cytochrome P450 Family 2 Subfamily D Member 6 (CYP2D6) small molecule antagonists: luciferase reporter qHTS assay (AID 1671196). Further: nearly all actives have a fitted effect of over 50% in size. Further: potency means the concentration at half of the fitted maximal effect. On activity change, negative = inhibition: series mostly up to about 120 µM. The method, boiled down:
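P450-Glo format: CYP2D6 converts a proluciferin substrate to luciferin in an NADPH-driven reaction lasting 1 h at room temperature. Light output, proportional to CYP2D6 activity, reflects interference by test chemicals.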
(Reporter assays use an easily measured gene product as a stand-in for the process of interest.)

Test [13] concerns the target Cytochrome P450 2C19 (Homo sapiens) (UniProt P33261). The test is described as follows: Cytochrome P450 Family 2 Subfamily C Member 19 (CYP2C19) small molecule antagonists: luciferase reporter qHTS assay (AID 1671197). Further: nearly all actives have a fitted effect of over 65% in size. Further: potency means the concentration at half of the fitted maximal effect. On activity change, negative = inhibition: series mostly up to about 120 µM. In outline:
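Relative luminescence units recorded 20 min after the detection reagent stopped a 1 h, 37C CYP2C19 reaction on proluciferin substrate, which was started by NADPH regeneration following 10 min room-temperature compound preincubation; ketoconazole positive control.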

The target in test [14] is Cytochrome P450 2C9 (Homo sapiens) (UniProt P11712). Description: Cytochrome P450 Family 2 Subfamily C Member 9 (CYP2C9) small molecule antagonists: luciferase reporter qHTS assay (AID 1671198). Further: series mostly up to about 120 µM; nearly all actives have a fitted effect of over 50% in size. The method, boiled down:
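P450-Glo proluciferin substrate with CYP2C9 enzyme; 10 min RT preincubation, then NADPH regeneration 1 h at 37C; luciferin detection reagent 20 min RT, luminescence in relative luminescence units.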

Test [15] addresses Cytochrome P450 1A2 (Homo sapiens) (UniProt P05177). The test is described as follows: Cytochrome P450 Family 1 Subfamily A Member 2 (CYP1A2) small molecule antagonists: luciferase reporter qHTS assay (AID 1671199). Further: nearly all actives have a fitted effect of over 50% in size. Further: potency means the concentration at half of the fitted maximal effect. On activity change, negative = inhibition: series mostly up to about 120 µM. In outline:
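Inhibition of CYP1A2 conversion of proluciferin to luciferin, detected by luminescence. Reaction run 1 h at room temperature with NADPH regeneration after brief compound preincubation.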

The target in test [16] is Voltage-gated inwardly rectifying potassium channel KCNH2 (Homo sapiens) (UniProt Q12809). The test is described as follows: Human Ether-a-go-go-Related Gene (hERG) channel small molecule antagonists: fluorescence cell-based qHTS assay (AID 1671200).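 Further: hERG-expressing U2OS cells given a thallium stimulus after FluxOR II dye loading; series mostly up to about 77 µM; nearly all actives have a fitted effect of over 50% in size.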 The method, boiled down:
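First, 1000 cells per well are seeded and cultured overnight at 37 C. Next, FluxOR II dye is loaded for 1 h at room temperature, protected from light. After 10 more minutes, stimulus is added and fluorescence is read.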
A general note: hERG is a cardiac potassium channel; its block is linked to QT prolongation.

Test [17] has as its target Cytochrome P450 3A4 (Homo sapiens) (UniProt P08684). The test is described as follows: Cytochrome P450 Family 3 Subfamily A Member 4 (CYP3A4) small molecule antagonists: luciferase reporter qHTS assay (AID 1671201). In outline: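 Enzyme and proluciferin substrate are mixed with test chemicals for 10 min, then NADPH regeneration system drives turnover for 1 h at room temperature. A detection reagent halts the reaction; luminescence after 20 min gives relative activity.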

Test [18] in a line: Human pregnane X receptor (PXR) small molecule agonists, qHTS cell viability counter screen (AID 1346977). Further: nearly all actives have a fitted effect of over 50% in size. In outline: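 HepG2 cells stably carrying the PXR-Luc reporter are cultured with 5% charcoal-stripped FBS and treated with compounds for 24hr. CellTiter-Fluor is added at 23hr and fluorescence is read after 1hr.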
Test [19] addresses Nuclear receptor subfamily 1 group I member 2 (Homo sapiens) (UniProt O75469). Description: Human pregnane X receptor (PXR) small molecule agonists, qHTS assay (AID 1346982). Further: nearly all actives have a fitted effect of over 35% in size. In outline: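 Agonist mode qHTS: PXR-Luc HepG2 cells plated 5 hr before DMSO-dissolved compounds were pinned in, cultured 24 hr at 37 C, 5% CO2; ONE-Glo luminescence readout.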

The structures appear in SMILES notation. Unmarked numbers belong to inactive results. Inconclusive results are not listed. Activity calls are given as the source filed them. Unless noted, the call rests on the fitted dose curve; in most records, active means well fitted curve in the direction sought with a large enough effect in the repeat runs; inconclusive means weak or mixed curves; inactive means no such curve, though single readings can be large; an effect the other way counts as inactive or inconclusive.
On the % scale 0 is the no-effect control and ±100 the full control effect.

Sequence of Cytochrome P450 2C9 (Homo sapiens) (P11712 whole entry, looked up): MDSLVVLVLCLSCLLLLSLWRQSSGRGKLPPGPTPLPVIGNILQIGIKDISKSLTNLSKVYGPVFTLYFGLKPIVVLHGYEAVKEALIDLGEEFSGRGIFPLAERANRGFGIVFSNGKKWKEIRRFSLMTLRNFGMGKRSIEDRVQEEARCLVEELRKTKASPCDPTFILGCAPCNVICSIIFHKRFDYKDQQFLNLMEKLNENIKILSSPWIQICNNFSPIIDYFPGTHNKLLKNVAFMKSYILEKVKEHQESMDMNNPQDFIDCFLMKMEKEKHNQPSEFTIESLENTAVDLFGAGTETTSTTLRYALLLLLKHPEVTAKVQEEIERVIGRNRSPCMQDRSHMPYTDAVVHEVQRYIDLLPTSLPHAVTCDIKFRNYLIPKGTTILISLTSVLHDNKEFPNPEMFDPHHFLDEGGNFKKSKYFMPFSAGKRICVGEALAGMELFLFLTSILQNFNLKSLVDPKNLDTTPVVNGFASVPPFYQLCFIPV
Sequence of Cytochrome P450 1A2 (Homo sapiens) (P05177 whole entry, looked up): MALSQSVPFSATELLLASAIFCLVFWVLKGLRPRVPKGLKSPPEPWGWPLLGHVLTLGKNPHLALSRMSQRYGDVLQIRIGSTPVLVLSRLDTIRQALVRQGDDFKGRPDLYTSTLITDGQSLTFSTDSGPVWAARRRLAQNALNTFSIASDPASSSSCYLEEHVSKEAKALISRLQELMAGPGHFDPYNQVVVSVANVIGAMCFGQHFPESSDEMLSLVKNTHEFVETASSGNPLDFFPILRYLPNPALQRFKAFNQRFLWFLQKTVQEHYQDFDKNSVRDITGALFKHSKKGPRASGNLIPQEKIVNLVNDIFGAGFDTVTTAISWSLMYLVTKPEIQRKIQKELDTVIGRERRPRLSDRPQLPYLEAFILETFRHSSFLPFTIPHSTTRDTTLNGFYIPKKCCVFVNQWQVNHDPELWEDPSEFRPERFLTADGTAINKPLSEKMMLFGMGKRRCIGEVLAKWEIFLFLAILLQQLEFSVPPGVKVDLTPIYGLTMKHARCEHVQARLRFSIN
Sequence of Voltage-gated inwardly rectifying potassium channel KCNH2 (Homo sapiens) (Q12809 whole entry, looked up): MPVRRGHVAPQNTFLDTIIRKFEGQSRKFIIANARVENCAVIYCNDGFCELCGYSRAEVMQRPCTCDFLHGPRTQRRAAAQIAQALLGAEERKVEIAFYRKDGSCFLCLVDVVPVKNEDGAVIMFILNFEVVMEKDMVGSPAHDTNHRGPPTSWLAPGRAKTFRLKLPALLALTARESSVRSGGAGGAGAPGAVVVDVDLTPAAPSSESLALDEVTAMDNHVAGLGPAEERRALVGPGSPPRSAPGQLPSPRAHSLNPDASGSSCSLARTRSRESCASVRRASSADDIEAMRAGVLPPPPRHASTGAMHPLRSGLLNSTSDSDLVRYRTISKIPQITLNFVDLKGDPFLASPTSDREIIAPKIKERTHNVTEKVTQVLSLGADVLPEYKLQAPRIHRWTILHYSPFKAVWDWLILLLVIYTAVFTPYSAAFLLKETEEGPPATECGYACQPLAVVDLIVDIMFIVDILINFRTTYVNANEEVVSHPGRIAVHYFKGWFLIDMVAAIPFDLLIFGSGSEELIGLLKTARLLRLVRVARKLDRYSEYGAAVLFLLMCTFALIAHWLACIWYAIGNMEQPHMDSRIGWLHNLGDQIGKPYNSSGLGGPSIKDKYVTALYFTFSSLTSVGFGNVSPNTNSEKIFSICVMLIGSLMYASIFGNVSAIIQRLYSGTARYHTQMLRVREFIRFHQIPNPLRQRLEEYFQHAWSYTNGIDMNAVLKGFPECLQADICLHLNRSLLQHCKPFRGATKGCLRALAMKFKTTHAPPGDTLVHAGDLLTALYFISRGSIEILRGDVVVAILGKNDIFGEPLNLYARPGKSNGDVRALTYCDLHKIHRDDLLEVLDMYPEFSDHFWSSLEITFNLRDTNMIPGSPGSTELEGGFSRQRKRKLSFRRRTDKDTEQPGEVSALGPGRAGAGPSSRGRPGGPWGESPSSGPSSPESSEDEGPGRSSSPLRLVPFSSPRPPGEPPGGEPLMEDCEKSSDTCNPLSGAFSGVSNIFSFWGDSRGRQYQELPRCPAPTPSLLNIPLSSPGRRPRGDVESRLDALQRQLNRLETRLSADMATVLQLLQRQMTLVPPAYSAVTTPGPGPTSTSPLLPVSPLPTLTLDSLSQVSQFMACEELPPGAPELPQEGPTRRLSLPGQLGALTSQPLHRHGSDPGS
Sequence of Nuclear receptor subfamily 1 group I member 2 (Homo sapiens) (O75469 whole entry, looked up): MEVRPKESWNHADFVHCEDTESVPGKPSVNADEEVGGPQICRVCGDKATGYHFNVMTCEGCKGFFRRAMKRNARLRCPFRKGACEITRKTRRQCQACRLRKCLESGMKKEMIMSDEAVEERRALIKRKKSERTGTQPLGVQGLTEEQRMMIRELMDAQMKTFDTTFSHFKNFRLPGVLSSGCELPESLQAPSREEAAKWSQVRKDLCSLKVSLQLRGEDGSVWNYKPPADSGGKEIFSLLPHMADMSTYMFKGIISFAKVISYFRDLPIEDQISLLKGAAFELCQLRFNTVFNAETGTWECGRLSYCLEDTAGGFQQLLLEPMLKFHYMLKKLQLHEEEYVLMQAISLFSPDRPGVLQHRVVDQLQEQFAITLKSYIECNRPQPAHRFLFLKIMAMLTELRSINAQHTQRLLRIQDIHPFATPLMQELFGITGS
Sequence of Cytochrome P450 2C19 (Homo sapiens) (P33261 whole entry, looked up): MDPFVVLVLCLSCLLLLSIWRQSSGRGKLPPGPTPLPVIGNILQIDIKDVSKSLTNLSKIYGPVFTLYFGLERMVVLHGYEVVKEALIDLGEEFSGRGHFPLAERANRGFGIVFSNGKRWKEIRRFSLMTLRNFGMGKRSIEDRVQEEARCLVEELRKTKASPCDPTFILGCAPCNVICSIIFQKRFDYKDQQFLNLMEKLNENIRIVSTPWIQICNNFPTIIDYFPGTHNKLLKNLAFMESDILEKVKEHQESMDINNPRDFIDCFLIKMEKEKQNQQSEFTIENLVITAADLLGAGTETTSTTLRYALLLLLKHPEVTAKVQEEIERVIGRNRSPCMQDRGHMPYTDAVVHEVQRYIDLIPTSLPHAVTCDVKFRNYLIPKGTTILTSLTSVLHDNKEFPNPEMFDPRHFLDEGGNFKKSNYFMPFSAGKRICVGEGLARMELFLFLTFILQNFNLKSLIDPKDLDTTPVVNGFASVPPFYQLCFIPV
Sequence of Cytochrome P450 3A4 (Homo sapiens) (P08684 whole entry, looked up): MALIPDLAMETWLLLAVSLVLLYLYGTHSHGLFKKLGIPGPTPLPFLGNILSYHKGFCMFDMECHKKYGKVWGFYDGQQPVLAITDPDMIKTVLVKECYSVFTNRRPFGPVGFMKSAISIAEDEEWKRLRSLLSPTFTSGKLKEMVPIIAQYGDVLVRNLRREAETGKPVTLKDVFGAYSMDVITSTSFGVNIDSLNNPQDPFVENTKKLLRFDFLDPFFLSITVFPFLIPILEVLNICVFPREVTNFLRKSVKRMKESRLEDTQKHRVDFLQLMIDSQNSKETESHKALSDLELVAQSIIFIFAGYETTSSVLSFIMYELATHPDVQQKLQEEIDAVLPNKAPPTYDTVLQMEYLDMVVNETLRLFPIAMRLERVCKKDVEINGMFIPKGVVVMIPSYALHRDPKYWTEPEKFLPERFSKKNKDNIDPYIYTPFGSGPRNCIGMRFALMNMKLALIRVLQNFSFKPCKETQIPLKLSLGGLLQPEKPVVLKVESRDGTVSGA
Sequence of Nuclear receptor subfamily 1 group I member 2 (Rattus norvegicus) (Q9R1A7 whole entry, looked up): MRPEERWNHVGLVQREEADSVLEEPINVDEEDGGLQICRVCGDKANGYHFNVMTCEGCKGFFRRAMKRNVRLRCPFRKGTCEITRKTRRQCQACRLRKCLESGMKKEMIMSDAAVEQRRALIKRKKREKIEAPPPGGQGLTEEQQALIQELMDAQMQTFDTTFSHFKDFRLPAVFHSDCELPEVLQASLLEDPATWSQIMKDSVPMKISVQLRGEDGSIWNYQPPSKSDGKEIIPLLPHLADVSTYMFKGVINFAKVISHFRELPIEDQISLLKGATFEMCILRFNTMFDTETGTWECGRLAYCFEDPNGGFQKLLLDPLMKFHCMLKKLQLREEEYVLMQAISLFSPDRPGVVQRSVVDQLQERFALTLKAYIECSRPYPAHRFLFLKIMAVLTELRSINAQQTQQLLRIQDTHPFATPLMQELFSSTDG
Sequence of Thyrotropin-releasing hormone receptor (Homo sapiens) (P34981 whole entry, looked up): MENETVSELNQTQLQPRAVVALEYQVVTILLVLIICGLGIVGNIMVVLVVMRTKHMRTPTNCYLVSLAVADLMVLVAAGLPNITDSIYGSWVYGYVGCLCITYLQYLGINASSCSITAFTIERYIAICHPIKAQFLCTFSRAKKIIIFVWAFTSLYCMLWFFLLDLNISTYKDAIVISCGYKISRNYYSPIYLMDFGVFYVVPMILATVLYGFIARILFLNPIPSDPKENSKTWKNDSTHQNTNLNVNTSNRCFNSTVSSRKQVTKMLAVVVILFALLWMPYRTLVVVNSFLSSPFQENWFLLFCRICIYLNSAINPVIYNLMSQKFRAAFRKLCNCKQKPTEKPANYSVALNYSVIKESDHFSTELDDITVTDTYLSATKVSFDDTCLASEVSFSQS
Sequence of Cytochrome P450 2D6 (Homo sapiens) (P10635 whole entry, looked up): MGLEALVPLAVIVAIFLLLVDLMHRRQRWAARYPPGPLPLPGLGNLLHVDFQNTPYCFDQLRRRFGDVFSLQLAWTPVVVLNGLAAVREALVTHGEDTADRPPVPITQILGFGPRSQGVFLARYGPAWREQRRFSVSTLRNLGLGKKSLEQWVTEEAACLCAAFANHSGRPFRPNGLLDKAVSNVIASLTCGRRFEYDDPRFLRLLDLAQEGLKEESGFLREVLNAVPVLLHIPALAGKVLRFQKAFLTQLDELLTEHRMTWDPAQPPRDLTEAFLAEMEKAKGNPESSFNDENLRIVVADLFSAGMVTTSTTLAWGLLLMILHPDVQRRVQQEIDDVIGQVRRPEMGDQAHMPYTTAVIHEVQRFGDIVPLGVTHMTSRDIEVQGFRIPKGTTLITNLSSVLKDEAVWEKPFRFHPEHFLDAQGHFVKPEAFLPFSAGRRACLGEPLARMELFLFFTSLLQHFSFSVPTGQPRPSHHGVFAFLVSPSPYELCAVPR

`CC(=O)O[C@@H]1CC2CCC1(C)C2(C)C` (stereo partly specified): the compound was called inactive in test [1], in [2], in test [3], in test [4], in test [5] and in test [7]. Further, in [8], the call was inactive. For the same compound, the Potency result in [6], in [10], in test [11], in test [12], in test [13] and in test [14] was “inactive” throughout. Also, the Potency result in test [15], in [16] and in test [17] was “inactive” throughout. For the same compound, in [9], the max activation is -1.62%.

Take `O=C1NC(c2ccccc2)(c2ccccc2)C(=O)N1COP(=O)(O)O`: the outcome in [1], in test [2], in test [3], in [18], in [5] and in [7] was inactive. Moreover, the compound was called inactive in test [8]. Moreover, the Potency entry in test [6], in test [19], in [12], in test [13], in [14] and in test [15] was “inactive” each time. The Potency result in [16] and in test [17] was “inactive” throughout.

As to `CC(C)CCOC(=O)c1ccccc1`, the outcome in [1], in test [2], in test [3], in [4], in test [5] and in [7] was inactive. Besides, the call in test [8] was inactive. Also, the Potency entry in test [6], in test [19], in test [12], in test [13], in test [14] and in test [16] was “inactive” each time. Also, the Potency result in [17] is “inactive”.

`CN1C[C@@H]2C[C@H]1CN2c1cc2c(cc1F)c(=O)c(C(=O)O)cn2C1CC1`: the activity change, negative = cytotoxicity is 2.12% [at 15.8 µM] in [1], -0.0368% [at 19 µM] in test [6] and -1.05% [at 19 µM] in test [8]. In addition, the results for the activation in test [2], in test [4] and in test [19] were 0.101% [at 15.8 µM], -1.22% [at 11.8 µM] and -18.6% [at 19 µM], respectively. Also, the activity, negative = inhibition in test [3] is 1.83% [at 10.5 µM]. Besides, the caspase activation in test [5] was -0.0526% [at 19 µM]. Also, the caspase-3/7 activation in test [7] is -1.08% [at 19 µM]. For the same compound, the max activation in test [9] was -1.05%. Moreover, the Potency entry in [10] and in test [11] was “inactive” throughout. For the same compound, the activity change, negative = inhibition in test [12] was 4.43% [at 23.6 µM]; in [13] it was 35.3% [at 23.6 µM]; in test [14], 8.53% [at 23.6 µM]; in test [15], -8.84% [at 23.6 µM]; in test [16] it was 0.182% [at 15.8 µM]; in [17], 4.83% [at 23.6 µM].

With `CC(C)C[C@@H]1[C@H](c2ccccc2)OC(=O)N1CCCN1CCCCCC1`, the compound was called inactive in test [1], in test [2], in [3], in [4], in test [5] and in test [7]. For the same compound, the compound was called inactive in test [8]. Besides, the Potency was 0.436 µM (active) in [12] and 2.75 µM (active) in test [13]. The Potency result in test [15] and in test [16] was “inactive” throughout.

Regarding `Cc1ccc(C)c([N+](=O)[O-])c1`, the outcome in test [1], in test [2], in test [3], in [18], in test [5] and in test [7] was inactive. The result in [8] was inactive. Further, the Potency entry in test [6], in [19], in [12], in test [13], in test [14] and in test [15] was “inactive” throughout. The Potency result in test [16] and in test [17] was “inactive” throughout.

For `CN(C)CCCO[C@@H]1[C@H]2OC(C)(C)O[C@H]2O[C@@H]1C(O)CO` (stereo partly specified), the outcome in test [1], in test [2], in test [3], in test [4], in test [5] and in [7] was inactive. For the same compound, the compound was called inactive in test [8]. For the same compound, the Potency entry in test [19], in test [10], in [11], in test [12], in test [13] and in test [14] was “inactive” each time. Also, the Potency entry in [15], in test [16] and in test [17] was “inactive” in each case. Besides, the max activation in test [9] is -3.96%.

In the case of `CCCCCCCCCCCCCCC(=O)NC(CO)CCCCCCCCCCCCCC` (stereo unspecified), the call in test [1], in [2], in [3], in [4], in test [5] and in [7] was inactive. For the same compound, the call in test [8] was inactive. Further, the Potency entry in test [6], in [19], in [12], in test [14], in [16] and in [17] was “inactive” each time. Moreover, the Potency in test [15] was 63.8 µM (active).
